Laboratory results: ChEMBL document CHEMBL4296182, “CO-ADD screening of NIH NCI Diversity Set V”
For part of these data: Measured potencies and affinities stand elsewhere.

Legend:
[1] = system: Staphylococcus aureus; test: Antibacterial activity against Staphylococcus aureus MRSA ATCC 43300 (CO-ADD:GP_020); MIC in CAMBH media using NBS plates, by Resazurin F(560/590); format: functional; details: Concentration 20 uM, ASSAY_TEST Inhibition of Bacterial Growth, detection method Resazurin, Fluorescence (ex560/em590), MEDIA CAMHB, plate type 384well, CORNING #3640, time 18 hr
[2] = system: Acinetobacter baumannii; test: Antibacterial activity against Acinetobacter baumannii ATCC 19606 (CO-ADD:GN_034); MIC in CAMBH media using NBS plates, by Resazurin F(560/590); format: functional; details: Concentration 20 uM, ASSAY_TEST Inhibition of Bacterial Growth, detection method Resazurin, Fluorescence (ex560/em590), MEDIA CAMHB, plate type 384well, CORNING #3640, time 18 hr
[3] = system: Escherichia coli; test: Antibacterial activity against Escherichia coli ATCC 25922 (CO-ADD:GN_001); MIC in CAMBH media using NBS plates, by Resazurin F(560/590); format: functional; details: Concentration 20 uM, ASSAY_TEST Inhibition of Bacterial Growth, detection method Resazurin, Fluorescence (ex560/em590), MEDIA CAMHB, plate type 384well, CORNING #3640, time 18 hr
[4] = system: Klebsiella pneumoniae; details: Concentration 20 uM; ASSAY_TEST Inhibition of Bacterial Growth; detection method Absorption (OD600); MEDIA CAMHB; plate type 384well; NBS; CORNING #3640; time 18 hr
[5] = system: Candida albicans; details: 20 µM
[6] = system: Cryptococcus neoformans; details: Concentration 20 uM; ASSAY_TEST Inhibition of Fungal Growth; detection method Resazurin; Absorption (OD600-OD570); plate type 384well; NBS; CORNING #3640

| Structure (SMILES) | Inhibition [1] [%] | Inhibition [2] [%] | Inhibition [3] [%] | Inhibition [4] [%] | Inhibition [5] [%] | Inhibition [6] [%] |
| --- | --- | --- | --- | --- | --- | --- |
| O=[N+]([O-])c1ccccc1/C=C/C=N/N=C/c1ccccc1O | 0.05 | -15.14 | 9.06 | 2.2 | 2.43 | 3.86 |
| CC1(C)SC(C)(C)N(C=O)C1C(=O)O (stereo not drawn) | -0.19 | -4.51 | 4.94 | 4.48 | 1.14 | -3.91 |
| COc1ccc(NC(=O)N2CCN(C(=O)Nc3ccc(OC)cc3)CC2)cc1 | 0.79 | 9.56 | -5.74 | 5.35 | -1.52 | 3.31 |
| COc1ccc(NC2=NC(C)(CO)CS2)cc1 (stereo not drawn) | 33.41 | -4.98 | 1.2 | 15.06 | 1.85 | 5.77 |
| Cc1nnc2nc(-c3ccccc3)nc(-c3ccccc3)n12 | -12.94 | 8.22 | 2.26 | 4.14 | 4.58 | -11.59 |
| C(=N\N=c1/nnn(Cc2ccccc2)[nH]1)/c1ccccc1 | 11.96 | -3.55 | 3.73 | 9.14 | 6.47 | -8.48 |
| O=C(Nc1ccc(Oc2ccc(NC(=O)Nc3ccc([N+](=O)[O-])cc3)cc2)cc1)Nc1ccc([N+](=O)[O-])cc1 | 16.59 | -20.31 | 13.56 | 15.1 | 1.13 | -4.65 |
| O=C(/C=C/c1ccc(Cl)s1)c1ccc(Cl)s1 | 14.77 | 5.48 | -1.03 | 0.02 | 4.39 | -6.98 |
| COc1cc2c(=O)n3c4c(cccc4c2cc1OC)CC3 | 9.4 | -8.34 | 13.88 | 1.26 | 1.37 | -14.32 |
| O=c1[nH]c(=S)c2ncn(-c3ccccc3)c2[nH]1 | -3.01 | -10.26 | 3.12 | 1.95 | 9.78 | -2.67 |
| c1ccc(-c2nc(-c3nccc4ccccc34)oc2-c2ccccc2)cc1 | -13.7 | -4.32 | -16.8 | -4.05 | 15.1 | 12.09 |
| Cn1c(=O)c2c(ncn2CCOC(=O)C(C)(C)Oc2ccc(Cl)cc2)n(C)c1=O [THEOFIBRATE] | -5.55 | -11.51 | 14.7 | 11.96 | 0.53 | -5.77 |
| CCOC(=O)c1csc(-c2ccc(COC(=O)c3ccccc3)o2)n1 | 13.59 | 3.92 | -0.69 | 10.14 | 4.97 | -13.35 |
| CCOC(=O)c1cc(-c2ccccc2)nc2ccc(C)cc12 [NEOCINCHOPHEN] | 2.82 | 5.48 | -14.74 | 14.7 | 9.92 | 24.59 |
| Cc1ccc(C(C)C)cc1NC(=O)Nc1ccc([N+](=O)[O-])cc1 | 19.7 | 7.88 | -5.77 | 22.27 | 8.72 | -7.56 |
| CN(C)c1nc(Cl)nc2c1nc(Cl)n2C1CCCCO1 (stereo not drawn) | 8.01 | -7.69 | 0.28 | 5.28 | 1.95 | -3.53 |
| Nc1ncncc1-c1ccc2ccccc2c1 | 8.62 | 6.7 | 0.44 | 17.13 | 5.79 | -7.84 |
| S=C(Nc1ccccc1)Nc1nccs1 | -6.83 | 13.46 | -3.08 | 13.95 | 19.1 | 1.13 |
| N#CC1C(=O)NC(=O)C(C#N)C12CCCC(C(F)(F)F)C2 (stereo not drawn) | 7.59 | 8.61 | -6.62 | 4.19 | 1.89 | -0.69 |
| CCNc1nn2ccccc2c1/C=C(/C#N)C(=O)OCC | 10.32 | -16.65 | 7.73 | 11.76 | 8.75 | -8.42 |
| Cc1c(C#N)c2n(c1C)CCCC(=O)N2 | 39.05 | 3.89 | 19.57 | 7.55 | 10.6 | 5.76 |
| O=C(O)CCC(=O)c1ccc2ccc3cccc4ccc1c2c34 | -4.99 | 9.69 | -8.48 | 28.79 | 21.7 | -11.75 |
| CCCNC(=O)c1ccc(S(N)(=O)=O)cc1 | 24.95 | -15.44 | 7.13 | 13.6 | -0.57 | -5.61 |
| O=C(Oc1cccnc1O)c1cccc(Cl)c1 | -7.64 | 10.47 | 6.47 | 11.85 | 13.4 | -17.52 |

| Structure (SMILES) | Inhibition [1] [%] | Inhibition [2] [%] | Inhibition [3] [%] | Inhibition [4] [%] | Inhibition [5] [%] | Inhibition [6] [%] |
| --- | --- | --- | --- | --- | --- | --- |
| Cc1c2cnccc2c(C)c2c1c1ccccc1n2CCOC(=O)c1ccccc1 | -1.71 | 14.72 | 4.49 | 5.61 | 22.1 | -19.42 |
| CCOC(=O)C(=O)C1C(=O)Nc2ccccc21 (stereo not drawn) | 11.5 | 4.6 | -3.33 | 15.66 | 13.9 | -6.08 |
| Cc1nc2ccccc2nc1N1CCCC1 | 12.43 | -3.73 | 4.2 | 6.96 | 2.02 | -9.29 |
| CCOC(=O)c1[nH]c(CO)c(C(=O)OCC)c1C | 12.97 | 11.05 | 2.06 | 19.54 | 9.36 | -4.6 |
| Nc1ncnc2c1ncn2C=C=CCO | 13.44 | 8.12 | -2.59 | 6.59 | 1.58 | -2.86 |
| CC1(C)CCSC(/C=C/c2ccccc2)=N1 | 5.78 | 13.91 | -1.41 | 18.54 | 1.26 | -4.58 |
| c1cc2c3c(cccc3c1)NC1(CCC3(CC1)Nc1cccc4cccc(c14)N3)N2 | 1.15 | 7 | 12.93 | 19.89 | 2.38 | -5.58 |
| COc1cc(Cl)c(CC(=O)c2c[nH]c3ccccc23)cc1OC | -6.42 | 2.77 | -1.53 | 5.86 | 3.17 | -1.97 |
| CN(C)C(=O)OCC1COc2ccccc2O1 (stereo not drawn) | 14.89 | -13.85 | 7.79 | 12.42 | -0.21 | -9.62 |
| CCOC(=O)Cn1nc2oc(=O)c(CCN3CCN(c4ccccc4OC)CC3)c(C)c2c1C | 17.7 | -3.04 | 11.66 | 16.06 | 2.37 | -3.33 |
| CCn1c2ccccc2nc2cc3c(cc21)c(Cl)c(=O)c1ccccc13 | 25.73 | 12.51 | 3.84 | 12.19 | -1.37 | -5.64 |
| Nc1cc([N+](=O)[O-])ccc1Nc1ccc(O)cc1 | -9.75 | -11.21 | 0.26 | 0.39 | 3.23 | -0.22 |
| Cc1csc(/N=N/c2ccc(N(C)C)cc2)[n+]1[O-] | 7.37 | -4.68 | 8.16 | 7.6 | 0.83 | -12.25 |
| O=C1OC(CN(Cc2ccccc2)Cc2ccccc2)CN1/N=C/c1ccc([N+](=O)[O-])o1 (stereo not drawn) | -19.95 | -14.51 | 10.29 | 6.15 | 10.5 | -4.47 |
| c1ccc2c(c1)Nc1ccncc1S2 | 6.69 | -7.03 | 3.1 | 3.6 | 2.27 | -9.93 |
| CC(=O)CC(=O)Nc1ccc2ccccc2c1 | -8 | 10.6 | 5.41 | 9.32 | 7.43 | -13.72 |
| CCN(CC)Cc1cc2[nH]c3c4ccc(Cl)cc4ncc3c2cc1OC | 9.09 | 18.93 | -2.05 | 30.45 | -0.29 | -5.75 |
| Oc1ncnc(CN2CCCCC2)c1O | 7.4 | 1.82 | 7.79 | 2.35 | -1.92 | -11.85 |
| COc1ccc(CC(=O)c2ccc(O)cc2O)cc1 [ONONETIN] | 1.4 | 4.43 | 2.27 | 20.95 | 17.6 | -13.72 |
| CC(=O)Oc1ccc(OC(C)=O)c2c1CC1(C)OC1(C)C2 (stereo not drawn) | 13.73 | 5.72 | 3.36 | 9.63 | -0.12 | -11.66 |
| Cn1ncc2c(Nc3ccc([N+](=O)[O-])cc3)nc(Cl)nc21 | -16.06 | 3.27 | -14.4 | -8.72 | -1.97 | -3.09 |
| COc1ccc(C2=NC(=O)NC2c2ccc(OC)cc2)cc1 (stereo not drawn) | 6.62 | 10.45 | -0.66 | 17.66 | 6.15 | -4.19 |
| Sc1nc2c[nH]c(S)nc-2n1 | 21.94 | -11.86 | 14.36 | 15.98 | 5.35 | -7.36 |
| Cc1cc(C)c(C#N)c(Sc2nc(C)c([N+](=O)[O-])c(C)c2C#N)n1 | 33.8 | 4.2 | 1.58 | 21.76 | 8.27 | 2.92 |
